Columns and labels:
Test in all cases: SELEX-seq (CSI, HT-SELEX, round 3); SELEX-seq: 1x PBS (10 mM phosphate, 137 mM NaCl, 2.7 mM KCl) pH 7.6, 2.5 mM DTT, 50 ng/ul poly dI-dC, 0.1% BSA, 50 nM biotinylated bZIP (1:3 with partner for heterodimers), 100 nM library, room temperature, 1 h, 3 rounds; high values mean tight binding
Conditions in all cases: protein: recombinant;recombinant; copies: 1;1; dsDNA, one strand shown
FOS;CEBPG = FOS;CEBPG (Homo sapiens;Homo sapiens, UniProt P01100;P53567 128-201;52-130, |)
JUN;ATF3 = JUN;ATF3 (Homo sapiens;Homo sapiens, UniProt P05412;P18847 243-316;77-150, |)
JUN;JUN = JUN;JUN (Homo sapiens;Homo sapiens, UniProt P05412;P05412 243-316;243-316, |)
ATF4;CEBPG = ATF4;CEBPG (Homo sapiens;Homo sapiens, UniProt P18848;P53567 269-346;52-130, |)
ATF4;CEBPA = ATF4;CEBPA (Homo sapiens;Homo sapiens, UniProt P18848;P49715 269-346;273-345, |)
ATF4;ATF4 = ATF4;ATF4 (Homo sapiens;Homo sapiens, UniProt P18848;P18848 269-346;269-346, |)
BATF3;ATF3 = molecular target: T1, BATF3;ATF3 (Homo sapiens;Homo sapiens, UniProt Q9NR55;P18847 26-99;77-150, |)
T1 sequence 1: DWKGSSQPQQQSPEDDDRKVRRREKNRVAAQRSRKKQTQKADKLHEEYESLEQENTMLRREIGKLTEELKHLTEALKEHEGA
T1 sequence 2: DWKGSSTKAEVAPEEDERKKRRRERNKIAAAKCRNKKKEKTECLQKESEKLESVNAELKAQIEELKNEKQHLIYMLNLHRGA

BATF3;ATF4 = BATF3;ATF4 (Homo sapiens;Homo sapiens, UniProt Q9NR55;P18848 26-99;269-346, |)
BATF3;BATF3 = molecular target: T2, BATF3;BATF3 (Homo sapiens;Homo sapiens, UniProt Q9NR55;Q9NR55 26-99;26-99, |)
T2 sequence 1: T1 sequence 1
T2 sequence 2: T1 sequence 1

ATF2;ATF2 = molecular target: T3, ATF2;ATF2 (Homo sapiens;Homo sapiens, UniProt P15336;P15336 343-417;343-417, |)
T3 sequence 1: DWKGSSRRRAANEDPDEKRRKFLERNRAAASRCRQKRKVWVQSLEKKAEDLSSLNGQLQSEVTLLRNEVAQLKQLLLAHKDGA
T3 sequence 2: T3 sequence 1

JUNB;ATF3 = molecular target: T4, JUNB;ATF3 (Homo sapiens;Homo sapiens, UniProt P17275;P18847 259-332;77-150, |)
T4 sequence 1: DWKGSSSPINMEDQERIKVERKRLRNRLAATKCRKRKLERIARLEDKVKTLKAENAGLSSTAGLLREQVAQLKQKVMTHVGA
T4 sequence 2: T1 sequence 2

JUNB;CEBPG = molecular target: T5, JUNB;CEBPG (Homo sapiens;Homo sapiens, UniProt P17275;P53567 259-332;52-130, |)
T5 sequence 1: T4 sequence 1
T5 sequence 2: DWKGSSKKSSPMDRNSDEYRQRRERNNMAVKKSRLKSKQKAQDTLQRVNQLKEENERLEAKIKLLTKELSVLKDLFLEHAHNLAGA

JUNB;JUN = JUNB;JUN (Homo sapiens;Homo sapiens, UniProt P17275;P05412 259-332;243-316, |)
JUNB;ATF4 = JUNB;ATF4 (Homo sapiens;Homo sapiens, UniProt P17275;P18848 259-332;269-346, |)
JUNB;BATF3 = molecular target: T6, JUNB;BATF3 (Homo sapiens;Homo sapiens, UniProt P17275;Q9NR55 259-332;26-99, |)
T6 sequence 1: T4 sequence 1
T6 sequence 2: T1 sequence 1

JUNB;ATF2 = molecular target: T7, JUNB;ATF2 (Homo sapiens;Homo sapiens, UniProt P17275;P15336 259-332;343-417, |)
T7 sequence 1: T4 sequence 1
T7 sequence 2: T3 sequence 1

CEBPG;CEBPG = molecular target: T8, CEBPG;CEBPG (Homo sapiens;Homo sapiens, UniProt P53567;P53567 52-130;52-130, |)
T8 sequence 1: T5 sequence 2
T8 sequence 2: T5 sequence 2

CEBPA;CEBPA = CEBPA;CEBPA (Homo sapiens;Homo sapiens, UniProt P49715;P49715 273-345;273-345, |)
XBP1;XBP1 = molecular target: T9, XBP1;XBP1 (Homo sapiens;Homo sapiens, UniProt P17861;P17861 61-138;61-138, |)
T9 sequence 1: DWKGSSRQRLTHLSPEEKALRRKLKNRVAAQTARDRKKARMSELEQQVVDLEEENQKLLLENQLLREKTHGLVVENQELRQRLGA
T9 sequence 2: T9 sequence 1

DBP;DBP = molecular target: T10, DBP;DBP (Homo sapiens;Homo sapiens, UniProt Q10586;Q10586 246-324;246-324, |)
T10 sequence 1: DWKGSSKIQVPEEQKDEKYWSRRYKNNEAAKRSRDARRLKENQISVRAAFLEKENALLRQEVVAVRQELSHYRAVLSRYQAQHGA
T10 sequence 2: T10 sequence 1

CEBPA;CEBPA, sequence (P49715 other isoform, or with tags, fused parts or gaps |, chain 1 of 2): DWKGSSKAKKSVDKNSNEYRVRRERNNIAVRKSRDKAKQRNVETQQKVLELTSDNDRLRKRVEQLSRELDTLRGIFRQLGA
CEBPA;CEBPA, sequence (P49715 other isoform, or with tags, fused parts or gaps |, chain 2 of 2): as the sequence (P49715 other isoform, or with tags, fused parts or gaps |, chain 1 of 2) above
ATF4;CEBPA, sequence (P18848 other isoform, or with tags, fused parts or gaps |, chain 1 of 2): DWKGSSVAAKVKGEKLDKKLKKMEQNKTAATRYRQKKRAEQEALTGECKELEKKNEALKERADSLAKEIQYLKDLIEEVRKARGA
ATF4;CEBPA, sequence (P49715 other isoform, or with tags, fused parts or gaps |, chain 2 of 2): as the sequence (P49715 other isoform, or with tags, fused parts or gaps |, chain 1 of 2) above
ATF4;ATF4, sequence (P18848 other isoform, or with tags, fused parts or gaps |, chain 1 of 2): as the sequence (P18848 other isoform, or with tags, fused parts or gaps |, chain 1 of 2) above
ATF4;ATF4, sequence (P18848 other isoform, or with tags, fused parts or gaps |, chain 2 of 2): as the sequence (P18848 other isoform, or with tags, fused parts or gaps |, chain 1 of 2) above
ATF4;CEBPG, sequence (P18848 other isoform, or with tags, fused parts or gaps |): as the sequence (P18848 other isoform, or with tags, fused parts or gaps |, chain 1 of 2) above
JUNB;ATF4, sequence (P18848 other isoform, or with tags, fused parts or gaps |): as the sequence (P18848 other isoform, or with tags, fused parts or gaps |, chain 1 of 2) above
FOS;CEBPG, sequence (P01100 other isoform, or with tags, fused parts or gaps |): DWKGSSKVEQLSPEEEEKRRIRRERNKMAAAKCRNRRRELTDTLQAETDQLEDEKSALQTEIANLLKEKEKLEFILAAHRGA
JUN;JUN, sequence (P05412 other isoform, or with tags, fused parts or gaps |, chain 1 of 2): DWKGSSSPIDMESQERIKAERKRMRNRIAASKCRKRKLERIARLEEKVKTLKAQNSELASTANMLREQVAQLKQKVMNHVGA
JUN;JUN, sequence (P05412 other isoform, or with tags, fused parts or gaps |, chain 2 of 2): as the sequence (P05412 other isoform, or with tags, fused parts or gaps |, chain 1 of 2) above
JUNB;JUN, sequence (P05412 other isoform, or with tags, fused parts or gaps |): as the sequence (P05412 other isoform, or with tags, fused parts or gaps |, chain 1 of 2) above
JUN;ATF3, sequence (P05412 other isoform, or with tags, fused parts or gaps |): as the sequence (P05412 other isoform, or with tags, fused parts or gaps |, chain 1 of 2) above

In the case of CCTGACGTCA, the binding signal (FOS;CEBPG) is reported as 0.0189 relative CSI intensity (max = 1), the binding signal (JUN;ATF3) is reported as 0.177 relative CSI intensity (max = 1) and the binding signal (JUN;JUN) is reported as 0.0544 relative CSI intensity (max = 1). The binding signal (ATF4;CEBPG) was 0.0346 relative CSI intensity (max = 1), the binding signal (ATF4;CEBPA) was 0.127 relative CSI intensity (max = 1) and the binding signal (ATF4;ATF4) was 0.0219 relative CSI intensity (max = 1). For the same sequence, the binding signal (BATF3;ATF3) was 0.0499 relative CSI intensity (max = 1), the binding signal (BATF3;ATF4) was 0.0241 relative CSI intensity (max = 1) and the binding signal (BATF3;BATF3) was 0.0069 relative CSI intensity (max = 1). For the same sequence, the binding signal (ATF2;ATF2) was 0.144 relative CSI intensity (max = 1), the binding signal (JUNB;ATF3) was 0.031 relative CSI intensity (max = 1) and the binding signal (JUNB;CEBPG) was 0.00362 relative CSI intensity (max = 1). For the same sequence, the binding signal (JUNB;JUN) was 0.0172 relative CSI intensity (max = 1), the binding signal (JUNB;ATF4) was 0.0113 relative CSI intensity (max = 1) and the binding signal (JUNB;BATF3) was 0.0239 relative CSI intensity (max = 1). For the same sequence, the binding signal (JUNB;ATF2) was 0.0143 relative CSI intensity (max = 1).

For ATGACGTCAT, the binding signal (FOS;CEBPG) was 0.508 relative CSI intensity (max = 1), the binding signal (CEBPG;CEBPG) was 0.00362 relative CSI intensity (max = 1) and the binding signal (CEBPA;CEBPA) was 0.015 relative CSI intensity (max = 1). For the same sequence, the binding signal (JUN;ATF3) was 0.367 relative CSI intensity (max = 1), the binding signal (JUN;JUN) was 1 relative CSI intensity (max = 1) and the binding signal (ATF4;CEBPG) was 0.465 relative CSI intensity (max = 1). For the same sequence, the binding signal (ATF4;CEBPA) was 0.584 relative CSI intensity (max = 1), the binding signal (ATF4;ATF4) was 1 relative CSI intensity (max = 1) and the binding signal (BATF3;ATF3) was 0.146 relative CSI intensity (max = 1). For the same sequence, the binding signal (BATF3;ATF4) was 0.748 relative CSI intensity (max = 1), the binding signal (BATF3;BATF3) was 0.904 relative CSI intensity (max = 1) and the binding signal (ATF2;ATF2) was 1 relative CSI intensity (max = 1). For the same sequence, the binding signal (XBP1;XBP1) was 0.222 relative CSI intensity (max = 1), the binding signal (DBP;DBP) was 0.0564 relative CSI intensity (max = 1) and the binding signal (JUNB;ATF3) was 1 relative CSI intensity (max = 1). The binding signal (JUNB;CEBPG) was 0.0649 relative CSI intensity (max = 1), the binding signal (JUNB;JUN) was 0.769 relative CSI intensity (max = 1) and the binding signal (JUNB;ATF4) was 1 relative CSI intensity (max = 1). For the same sequence, the binding signal (JUNB;BATF3) was 1 relative CSI intensity (max = 1) and the binding signal (JUNB;ATF2) was 1 relative CSI intensity (max = 1).

With ATGACGTAAT the binding signal (FOS;CEBPG) was 0.482 relative CSI intensity (max = 1), the binding signal (CEBPG;CEBPG) was 0.0508 relative CSI intensity (max = 1) and the binding signal (CEBPA;CEBPA) was 0.0784 relative CSI intensity (max = 1). For the same sequence, the binding signal (JUN;ATF3) was 0.313 relative CSI intensity (max = 1), the binding signal (JUN;JUN) was 0.091 relative CSI intensity (max = 1) and the binding signal (ATF4;CEBPG) was 0.652 relative CSI intensity (max = 1). The binding signal (ATF4;CEBPA) was 0.695 relative CSI intensity (max = 1), the binding signal (ATF4;ATF4) was 0.00204 relative CSI intensity (max = 1) and the binding signal (BATF3;ATF3) was 0.0292 relative CSI intensity (max = 1). For the same sequence, the binding signal (BATF3;ATF4) was 0.048 relative CSI intensity (max = 1), the binding signal (BATF3;BATF3) was 0.0127 relative CSI intensity (max = 1) and the binding signal (ATF2;ATF2) was 0.289 relative CSI intensity (max = 1). The binding signal (XBP1;XBP1) was 0.00422 relative CSI intensity (max = 1), the binding signal (DBP;DBP) was 0.487 relative CSI intensity (max = 1) and the binding signal (JUNB;ATF3) was 0.166 relative CSI intensity (max = 1). For the same sequence, the binding signal (JUNB;CEBPG) was 0.17 relative CSI intensity (max = 1), the binding signal (JUNB;JUN) was 0.0997 relative CSI intensity (max = 1) and the binding signal (JUNB;ATF4) was 0.0439 relative CSI intensity (max = 1). The binding signal (JUNB;BATF3) was 0.0919 relative CSI intensity (max = 1) and the binding signal (JUNB;ATF2) was 0.151 relative CSI intensity (max = 1).

For ATGATGCAAT, the binding signal (FOS;CEBPG) was 0.64 relative CSI intensity (max = 1), the binding signal (CEBPG;CEBPG) was 0.133 relative CSI intensity (max = 1) and the binding signal (CEBPA;CEBPA) was 0.124 relative CSI intensity (max = 1). For the same sequence, the binding signal (JUN;ATF3) was 0.136 relative CSI intensity (max = 1), the binding signal (JUN;JUN) was 0.00263 relative CSI intensity (max = 1) and the binding signal (ATF4;CEBPG) was 0.965 relative CSI intensity (max = 1). For the same sequence, the binding signal (ATF4;CEBPA) was 1 relative CSI intensity (max = 1), the binding signal (BATF3;ATF3) was 0.00189 relative CSI intensity (max = 1) and the binding signal (BATF3;ATF4) was 0.00441 relative CSI intensity (max = 1). For the same sequence, the binding signal (ATF2;ATF2) was 0.00515 relative CSI intensity (max = 1), the binding signal (DBP;DBP) was 0.00594 relative CSI intensity (max = 1) and the binding signal (JUNB;CEBPG) was 0.252 relative CSI intensity (max = 1). For the same sequence, the binding signal (JUNB;JUN) was 0.0548 relative CSI intensity (max = 1) and the binding signal (JUNB;BATF3) was 0.00368 relative CSI intensity (max = 1).

For ATGACGCAAT, the binding signal (FOS;CEBPG) was 0.92 relative CSI intensity (max = 1), the binding signal (CEBPG;CEBPG) was 0.307 relative CSI intensity (max = 1) and the binding signal (CEBPA;CEBPA) was 0.292 relative CSI intensity (max = 1). For the same sequence, the binding signal (JUN;ATF3) was 0.267 relative CSI intensity (max = 1), the binding signal (JUN;JUN) was 0.0387 relative CSI intensity (max = 1) and the binding signal (ATF4;CEBPG) was 1 relative CSI intensity (max = 1). The binding signal (ATF4;CEBPA) was 0.929 relative CSI intensity (max = 1), the binding signal (BATF3;ATF3) was 0.00445 relative CSI intensity (max = 1) and the binding signal (BATF3;ATF4) was 0.00858 relative CSI intensity (max = 1). For the same sequence, the binding signal (BATF3;BATF3) was 0.00125 relative CSI intensity (max = 1), the binding signal (ATF2;ATF2) was 0.0881 relative CSI intensity (max = 1) and the binding signal (XBP1;XBP1) was 0.00105 relative CSI intensity (max = 1). The binding signal (DBP;DBP) was 0.0702 relative CSI intensity (max = 1), the binding signal (JUNB;ATF3) was 0.0139 relative CSI intensity (max = 1) and the binding signal (JUNB;CEBPG) was 0.308 relative CSI intensity (max = 1). The binding signal (JUNB;JUN) was 0.0103 relative CSI intensity (max = 1), the binding signal (JUNB;ATF4) was 0.0028 relative CSI intensity (max = 1) and the binding signal (JUNB;BATF3) was 0.026 relative CSI intensity (max = 1). For the same sequence, the binding signal (JUNB;ATF2) was 0.00356 relative CSI intensity (max = 1).

In the case of ATGACGGAAT, the binding signal (FOS;CEBPG) is reported as 0.0215 relative CSI intensity (max = 1), the binding signal (JUN;ATF3) is reported as 0.0994 relative CSI intensity (max = 1) and the binding signal (JUN;JUN) is reported as 0.0116 relative CSI intensity (max = 1). The binding signal (ATF4;CEBPG) was 0.0162 relative CSI intensity (max = 1), the binding signal (ATF4;CEBPA) was 0.133 relative CSI intensity (max = 1) and the binding signal (BATF3;ATF3) was 0.00122 relative CSI intensity (max = 1). The binding signal (BATF3;ATF4) was 0.00174 relative CSI intensity (max = 1), the binding signal (ATF2;ATF2) was 0.0134 relative CSI intensity (max = 1) and the binding signal (JUNB;ATF3) was 0.00128 relative CSI intensity (max = 1). For the same sequence, the binding signal (JUNB;CEBPG) was 0.00175 relative CSI intensity (max = 1), the binding signal (JUNB;JUN) was 0.0196 relative CSI intensity (max = 1) and the binding signal (JUNB;BATF3) was 0.00175 relative CSI intensity (max = 1).

Source: PMC5349851, “Combinatorial bZIP dimers display complex DNA-binding specificity landscapes”
